# Experimental data: the supplement of paper PMC3334620
# Whole data set: some 33,000 sequences, median “E-score (-0.5 to 0.5)” near -0.011, cut for the highest 2% near 0.28. Many of the other results were omitted from the sample, so the highest values are more common in it than they were.
# Biological target: T1, Gcr1 (UniProt P07261)
# T1 sequence: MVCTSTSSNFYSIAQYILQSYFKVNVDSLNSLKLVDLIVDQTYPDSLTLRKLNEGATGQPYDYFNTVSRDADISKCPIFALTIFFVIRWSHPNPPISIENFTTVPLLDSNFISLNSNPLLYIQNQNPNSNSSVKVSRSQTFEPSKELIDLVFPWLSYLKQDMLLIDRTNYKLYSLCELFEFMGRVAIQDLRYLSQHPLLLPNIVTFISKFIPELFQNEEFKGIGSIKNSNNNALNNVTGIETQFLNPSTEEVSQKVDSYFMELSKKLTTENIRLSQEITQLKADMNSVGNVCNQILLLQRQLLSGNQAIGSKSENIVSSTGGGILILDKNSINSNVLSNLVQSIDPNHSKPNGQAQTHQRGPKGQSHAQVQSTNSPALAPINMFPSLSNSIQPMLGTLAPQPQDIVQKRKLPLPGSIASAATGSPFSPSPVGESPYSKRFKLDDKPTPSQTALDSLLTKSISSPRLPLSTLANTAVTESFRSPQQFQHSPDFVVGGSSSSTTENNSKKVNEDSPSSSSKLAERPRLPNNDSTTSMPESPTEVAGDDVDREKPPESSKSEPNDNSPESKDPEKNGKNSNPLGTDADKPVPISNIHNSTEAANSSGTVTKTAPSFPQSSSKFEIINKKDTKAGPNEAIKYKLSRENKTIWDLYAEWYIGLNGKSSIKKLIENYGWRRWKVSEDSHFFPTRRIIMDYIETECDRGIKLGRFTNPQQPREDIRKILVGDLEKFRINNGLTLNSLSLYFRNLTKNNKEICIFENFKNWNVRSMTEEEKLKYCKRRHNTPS
# Assay: PBM E-score (8-mer binding enrichment) (E-score (-0.5 to 0.5)); higher = stronger / more preferred TF binding
# Conditions: protein concentration: 100 nM; construct: GST-full length
# Description: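 Universal 'all 10-mer' protein binding microarrays (Agilent AMADID 015681) probed with GST-tagged S. cerevisiae TFs (full-length or DBD) made by in vitro transcription/translation (PURExpress), about 100-200 nM. Bound TF was detected with fluorescent anti-GST. Each ungapped 8-mer (which stands for itself and its reverse complement) is scored by the PBM enrichment score (E-score), a modified Wilcoxon-Mann-Whitney statistic from -0.5 to +0.5, computed with the Universal PBM Analysis Suite. Scale: above 0.35 generally sequence-specific binding.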
row,Sequence,PBM E-score
1,GGCAAACA,-0.14
2,AATGTGAT,-0.0732
3,CCCATCAC,-0.136
4,CCCCTGAA,0.0139
5,CAGCAACC,0.287
6,CAGGAAGG,0.184
7,CTGGCTGC,0.35
8,ACACCCAC,0.0847
9,ACGGTCGA,-0.354
10,CCAGCTTC,0.333
11,ACAGCAGT,-0.0218
12,CATTAGGC,-0.0378
13,AGCTTCGC,0.173
14,AAACTGGT,0.178
15,AGATTCAG,0.117
16,CCAGATAA,0.0427
17,ACTTCCAT,0.145
18,AAGAAGCC,0.401
19,AGCGTCTA,0.307
20,GAATGCTA,-0.121
21,CATACCGA,0.0765
22,CCCGGTCC,-0.0935
23,ATACCTGC,0.115
24,ATGCATCC,-0.00178
25,CCAGCGTA,-0.178

row,Sequence,PBM E-score
1,TCGTCCCA,-0.0947
2,AAATTCAG,0.169
3,AACACCTT,-0.0171
4,CCGCAAAA,0.0921
5,CAACGCAC,-0.152
6,CGGGCGGC,0.0469
7,ATTTTGGG,0.274
8,GATGCCAA,0.351
9,GCGTCCTA,0.43
10,ACTGCCAC,0.101
11,ACCGGAAC,0.203
12,AGGACGCG,0.283
13,AGACGCGC,0.289
14,CTGGCTTC,0.362
15,GATTAAAA,0.249
16,GACTGGCA,-0.0492
17,ACGCATCC,0.311
18,ATTCCAGC,0.299
19,ACGGAAGC,0.344
20,GGCGCCAA,0.377
21,GCCAAAAC,0.128
22,CCATTTAC,0.0873
23,AGGCTATC,-0.243
24,CACTTGAG,0.00447
25,AACTGTAC,-0.166

row,Sequence,PBM E-score
1,CCACTAAC,0.21
2,TAAAGAGA,0.0201
3,AGGATTCC,0.373
4,ACGAACCT,-0.0495
5,GGACCGAA,0.0294
6,ACCACTAT,0.356
7,AGAATGTG,-0.221
8,AGACACTA,-0.0252
9,CGAGCGGA,-0.113
10,AACTACTC,0.0802
11,ATACTGGC,0.161
12,CCAGCTTA,-0.0932
13,AACTGCCT,-0.0496
14,TCCTGGAA,0.162
15,AATTAGGA,0.315
16,GTGCCCCA,-0.0431
17,ACATCGAC,-0.154
18,CTCTAAGA,-0.00019
19,CCGGATGA,0.112
20,ATAGTAAG,-0.0276
21,TAAGATCA,0.157
22,GCGGGAGA,-0.277
23,ATTAAAAG,0.239
24,AACGCTGC,0.0719
25,AAAATAGT,0.0219

row,Sequence,PBM E-score
1,CCGGAATC,0.219
2,ACTGGATA,0.108
3,CGTCCAAA,0.33
4,TCGTTTCA,0.077
5,AATACTGA,0.0152
6,AGAAGCAC,0.126
7,CGGCTCCC,0.34
8,ACTCACCC,-0.126
9,CGGACGCA,0.0459
10,AAGGTAAA,0.0141
11,TACCCCGA,-0.036
12,CTCTGCAC,-0.0576
13,CTGCTTCC,0.177
14,CGGCGCTA,-0.00295
15,CAGCAGCA,0.00017
16,GAGTTCCA,0.123
17,AGCTTCAA,0.0987
18,ACCAGCCT,0.0001
19,GCAGGCGA,-0.0907
20,ATGTGAAA,-0.0826
21,CGGCAGCC,0.382
22,GAGGTTCC,0.269
23,CGAATCTA,0.122
24,GCTTCCGA,0.386
25,CTTATAAG,-0.0238

row,Sequence,PBM E-score
1,ACCTATAA,0.0515
2,CCCTGCCA,0.0623
3,TCAAAACA,0.0365
4,ATAGATTC,0.114
5,CTAGCATC,0.315
6,GTTTATAA,0.129
7,AAGTGGAG,0.141
8,GGGTTGCA,-0.0951
9,GATCCCAC,0.235
10,AGACGAAG,0.335
11,ACGCTTCC,0.313
12,ATAGTGGA,0.376
13,CAGTGCCA,-0.0969
14,AGCTTATG,0.0485
15,AGAGGTAT,0.196
16,AGCTTCTG,0.245
17,CGGATTCA,-0.0182
18,ACGGAAGA,0.0748
19,ATTGTGAG,-0.17
20,CAAGTGGA,0.181
21,ACTGCCTA,0.0876
22,CTGGTATA,-0.0854
23,CCACTATA,0.276
24,CTCGGCGC,0.159
25,ATGTTCCA,0.15

row,Sequence,PBM E-score
1,GTTAAATA,0.0652
2,GATCCTGA,0.0899
3,CACCGAGA,-0.00934
4,GACTTCCC,0.127
5,CCCAACGG,-0.0188
6,GATGCCCA,0.378
7,GCACCTGA,0.0656
8,AAGATATT,0.125
9,CGGATACG,0.0225
10,CAAGCAGC,0.324
11,ATTCGAAT,0.0645
12,ACTTCCTA,0.245
13,CGCTTCCG,0.291
14,AGAACTGG,0.262
15,CGACCCAC,-0.0741
16,AAGTGGTC,0.0307
17,CAGGAACG,0.118
18,AGTAGCAT,-0.0355
19,CACGAAGC,0.311
20,AACGGAGG,-0.167
21,CACGCCCA,-0.107
22,CCAGATTC,0.326
23,GGGCCTAC,-0.25
24,CCGGCGTC,0.402
25,CCACCATC,0.0892

row,Sequence,PBM E-score
1,AGTCTCGC,-0.154
2,TAGGCGCA,0.225
3,GAGGACGA,-0.0483
4,AGGCTGCG,0.138
5,GAGGTGCC,0.281
6,ATGCTAAC,0.139
7,CATCACGG,-0.01
8,ATTTTGGA,0.282
9,GTCATTAA,0.0346
10,AGGGCTTG,-0.209
11,AAAGCGCG,-0.0766
12,CGCAACAG,-0.0598
13,AGGCACCA,0.136
14,ACTGCCAA,0.0668
15,AAGGACGC,0.256
16,AACTTCCG,0.267
17,ACCGGATC,0.0302
18,GCGGCCCC,0.19
19,GAAGTAAA,-0.0223
20,CCACAAAG,0.16
21,ATGGCGTG,-0.0168
22,CGGATGCC,0.404
